According to PubChem BioAssay AID2314 (National Center for Advancing Translational Sciences (NCATS), 2010):
“And” between values parts separate entries of the source, which are not always exact repeats. Equal values may be shown once. The campaign covered roughly 300,000 compounds. About 37,000 (12%) were called active. Rule as the data show it: active = max response mostly above about 13% (no sharp cut-off); inactive = mostly below about 14%. Many of the other results were omitted from the sample, so actives are more common in it than they were.

assay: Cycloheximide Counterscreen for Small Molecule Inhibitors of Shiga Toxin; details: cell reporter, cycloheximide protein synthesis inhibition counterscreen; hits give high values; also: read at 38.3 µM for the half of the compounds with a filed dose; 0% is about no effect

| SMILES | max response |
| --- | --- |
| CC(=O)c1cc(C#N)c(SCC(=O)Nc2nccs2)nc1C | 24.6% (active) |
| O=C(/C=C/c1ccc([N+](=O)[O-])o1)NNC(=O)c1ccc(F)cc1 | 71.2% (active) |
| O=C(Cc1cc(=O)[nH][nH]1)N/N=C/c1ccccc1[N+](=O)[O-] | -3.9% (inactive) |
| Cc1cccc(-n2c(O)c(C=NC34CN5CN(CN(C5)C3)C4)c(=O)[nH]c2=O)c1 | 8.1% (inactive) |
| COc1ccccc1OCC(=O)Nc1c2c(nn1-c1ccc(F)cc1)CS(=O)(=O)C2 | -3.21% (inactive) |
| CN(c1ccc(C(=O)NCCC2=CCCCC2)cc1)S(C)(=O)=O | 35.4% (active) |
| O=C(O)c1cc(S(=O)(=O)NC2CCCc3ccccc32)ccc1O (configuration not stated) | 1.09% (inactive) |
| COc1ccc(S(=O)(=O)N2CCC(C(=O)NCCC(=O)NCc3cccc(OC)c3)CC2)cc1 | -2.91% (inactive) |
| CNC(=O)CN1C(=O)NC(c2ccccc2)(c2ccccc2)C1=O | -2.25% (inactive) |
| Cc1cccc(N2C(=O)c3cccnc3C2=O)c1 | 7.77% (inactive) |
| Cc1cc(C)cc(NC(=S)NCCc2c[nH]c3ccccc23)c1 | -3.82% (inactive) |
| NC(=O)c1ccc(N2CCOCC2)nc1 | 3.99% (inactive) |
| CC(C)(C)C1C/C(=C/c2ccco2)C(=O)/C(=C/c2ccco2)C1 (configuration not stated) | 46.9% (active) |
| Cc1ccn(-c2cccc(-n3ccc(C)n3)n2)n1 | 91.1% (active) |
| COc1cccc(OCc2cc(/C=N/NC(=O)c3nc(Cl)c(Cl)c(N)c3Cl)ccc2OC)c1 | -1.62% (inactive) |
| CSc1ccc(CCNC(=O)CS(=O)(=O)Cc2nc(-c3ccccc3F)oc2C)cc1 | -3.5% (inactive) |
| COc1ccccc1N1CCN(S(=O)(=O)CCNC(=O)c2ccc(OC(C)C)cc2)CC1 | -4.03% (inactive) |
| Cc1cc(SCC(=O)c2ccccc2)nc(SCC(=O)c2ccccc2)n1 | 6.74% (inactive) |
| Cc1n[nH]c(=O)n1-c1ccc(C(C)C)cc1 | 4.16% (inactive) |
| CC(C)C(=O)Nc1c2c(nn1-c1ccccc1)CSC2 | -1.75% (inactive) |
| Cc1cccc(N2C(=O)SC(N(CC(=O)O)c3cccc(C)c3)C2=O)c1 (configuration not stated) | 31.1% (active) |
| O=[N+]([O-])c1ccccc1S(=O)(=O)Nc1cccc2cccnc12 | 10.3% (inactive) and 10.1% (inactive) and -3.71% (inactive) |
| Cc1ccc(C(=O)COC(=O)CCN2C(=O)C3C4CCC(C4)C3C2=O)cc1C (configuration not stated) | 11.1% (inactive) |
| COc1ccc(N(Cc2ccccc2)S(=O)(=O)c2cccc(C(=O)O)c2)cc1 | -3.66% (inactive) |
| CS(=O)(=O)N(CC(=O)N1CCOCC1)c1cccc(Cl)c1Cl | 4.45% (inactive) |
| O=C(N/C(=C\c1ccc([N+](=O)[O-])cc1)C(=O)N1CCOCC1)c1cccc(Br)c1 | 0.841% (inactive) |
| Cc1ccc(NS(=O)(=O)c2ccc3c(c2)n(C)c(=O)c(=O)n3C)c(C)c1 | 1.12% (inactive) |
